Assay results reported in PubChem BioAssay AID1259349 (Broad Institute, 2017).
Hit rate of the full screen: of about 17,000 compounds, about 1,100 (6.5%) were called active. Many of the other results were omitted from the sample, so actives are more common in it than they were. Values without a mark were called inactive.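 How the source made its calls: active means z-score of -3 or lower, meaning strong loss of probe binding signal; inactive means the rest.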

What follows are molecules tested against Insulin-degrading enzyme (Homo sapiens) (UniProt P14735) (assay: exo-site inhibitors of human IDE, primary screen, biochemical, fluorescence anisotropy, probe displacement (AID 1259349;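 further: His-tagged human IDE residues 42-1019 made in E. coli with 30 nM FL-6b probe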)). Settings: purified IDE, FL-6b probe fluorescence polarization; at 20 µM; hits give low values.
Chain of Insulin-degrading enzyme (Homo sapiens) (P14735 42-1019 limits assumed): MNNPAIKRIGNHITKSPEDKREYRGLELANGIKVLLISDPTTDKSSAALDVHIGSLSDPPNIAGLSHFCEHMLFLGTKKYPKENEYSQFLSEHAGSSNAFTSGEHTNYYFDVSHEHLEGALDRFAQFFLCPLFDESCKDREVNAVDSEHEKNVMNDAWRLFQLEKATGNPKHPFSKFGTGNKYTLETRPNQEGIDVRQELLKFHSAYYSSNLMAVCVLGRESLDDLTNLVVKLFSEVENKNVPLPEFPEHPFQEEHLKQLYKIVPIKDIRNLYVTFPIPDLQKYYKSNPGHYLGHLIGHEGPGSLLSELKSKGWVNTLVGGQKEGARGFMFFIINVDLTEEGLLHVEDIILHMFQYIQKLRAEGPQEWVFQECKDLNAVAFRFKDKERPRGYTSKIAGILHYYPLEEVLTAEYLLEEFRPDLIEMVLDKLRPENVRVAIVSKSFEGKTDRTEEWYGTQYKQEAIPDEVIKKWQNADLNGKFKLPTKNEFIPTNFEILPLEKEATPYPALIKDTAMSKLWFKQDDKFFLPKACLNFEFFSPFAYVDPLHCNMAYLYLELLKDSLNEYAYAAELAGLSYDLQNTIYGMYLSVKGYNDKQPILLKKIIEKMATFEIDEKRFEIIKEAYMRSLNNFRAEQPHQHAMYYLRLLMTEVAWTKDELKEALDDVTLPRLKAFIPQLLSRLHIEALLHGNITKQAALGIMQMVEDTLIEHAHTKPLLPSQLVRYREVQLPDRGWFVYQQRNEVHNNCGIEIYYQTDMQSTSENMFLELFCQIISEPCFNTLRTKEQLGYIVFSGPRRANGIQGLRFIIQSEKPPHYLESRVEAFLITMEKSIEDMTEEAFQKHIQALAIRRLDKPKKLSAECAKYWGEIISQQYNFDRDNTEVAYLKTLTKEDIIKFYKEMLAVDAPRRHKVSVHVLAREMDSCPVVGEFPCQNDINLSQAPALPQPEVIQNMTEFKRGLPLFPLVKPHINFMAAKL

Row | SMILES | z-score
1 | O=C(c1ccc(F)cc1)N1CCCCN2[C@H](C1)[C@@H](c1ccc(C#CC3(O)CCCC3)cc1)[C@@H]2CO | -3.65 (active)
2 | N#C[C@@H]1[C@H](c2ccc(C#Cc3ccccc3F)cc2)[C@H](CO)N1C(=O)C1CCCCC1 | -0.57
3 | COc1ccccc1NC(=O)N1[C@@H]2CNC[C@H]1C2c1ccc(-c2ccccc2C)cc1 (some centres not stated) | -4.4 (active)
4 | Cc1cccc(-c2ccc([C@H]3[C@@H](CO)N4CCCCN(Cc5cncnc5)C[C@H]34)cc2)c1 | -5.22 (active)
5 | O=C(CC1CC1)N1CC(=O)N2[C@H](CO)[C@H](c3ccc(C#Cc4ccc(F)cc4)cc3)[C@@H]2C1 | 3.38
6 | O=C(c1ccncc1)N1CCCCN2[C@H](CO)[C@@H](c3ccc(C#Cc4ccccn4)cc3)[C@H]2C1 | -2.35
7 | COCC(=O)N1[C@H](CO)[C@H](c2ccccc2-c2ccc(C)cc2)[C@@H]1C#N | 0.234
8 | COCC(=O)N1CC2(C1)CN(Cc1ccccc1F)[C@@H](CO)c1[nH]c3cc(OC)ccc3c12 | -1.64
9 | N#Cc1cccc(-c2ccc(C3[C@@H]4CNC[C@H]3N4)cc2)c1 (some centres not stated) | -0.64
10 | COc1ccc(-c2ccccc2[C@H]2[C@@H](CO)N(C(=O)c3cccnc3)[C@H]2C#N)cc1 | 0.00658
11 | O=C(C1CCC1)N1CCCCN2[C@H](CO)[C@H](c3ccc(-c4ccncc4)cc3)[C@@H]2C1 | -0.182
12 | O=C(c1cccnc1)N1CC(=O)N2[C@H](C1)[C@H](c1ccc(-c3ccccc3F)cc1)[C@@H]2CO | -1.28
13 | N#C[C@H]1[C@H](c2ccccc2-c2ccc(F)cc2)[C@H](CO)N1C(=O)Cc1ccncc1 | 2.04
14 | O=C(c1cnccn1)N1CC(=O)N2[C@H](C1)[C@H](c1ccc(/C=C/c3ccccc3)cc1)[C@@H]2CO | -7.53 (active)
15 | O=C(C1CCC1)N1C[C@@H]2N[C@H](C1)C2c1ccc(-c2cncnc2)cc1 (some centres not stated) | 0.446
16 | N#Cc1cccc(-c2ccc3c(c2)[C@H]2[C@H](CCN2Cc2ccc4c(c2)OCO4)[C@@H](CO)N3)c1 | 1.22
17 | C[C@H](CO)N1C[C@H](C)[C@H](CN(C)C(=O)Nc2cccc(Cl)c2Cl)OCc2ccccc2-c2ccccc2C1=O | -1.18
18 | COc1ccc2c3c([nH]c2c1)[C@@H](CO)N(C(=O)C1CC1)CC31CCN(C(=O)c2ccncc2)CC1 | 1.3
19 | COc1ccccc1NC(=O)N1CC(=O)N2[C@H](CO)[C@@H](c3ccc(C#Cc4ccc(F)cc4)cc3)[C@H]2C1 | 3.22
20 | OC[C@H]1[C@H](c2ccc(-c3cccnc3)cc2)[C@H]2CN(Cc3ccccn3)CCCCN21 | -3.14 (active)
21 | CC(C)C#Cc1ccc([C@@H]2[C@@H](C#N)N(C(=O)C3CC3)[C@@H]2CO)cc1 | 1.34
22 | COc1ccc2c3c([nH]c2c1)[C@H](CO)N(Cc1nccs1)CC31CCN(Cc2cccnc2)CC1 | -0.878
